DAGLB inh: blocks human DAGLB lipase activity | HEK293T DAGLB membrane lysate, EnzChek fluorogenic substrate | inhibition, % at 5.17 µM | 340,000 compounds, 0.059% hits; in the data active means inhibition above about 34%;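 further: 0% = enzyme with vehicle and 100% = wells lacking enzyme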
ARNT-TACC3 inh: disruptors of human ARNT/TACC3 interaction. AlphaScreen His-ARNT PAS-B/GST-TACC3 binding, luminescence; TACC3 fragment carries E629A point mutation. Q9Y6A5. inhibition, % at 9.99 µM. 390,000 compounds, 0.66% hits;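 active means mean inhibition of replicates at least 50% and at least half of replicates each reaching 50%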;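 further: 0% = complete ARNT plus TACC3 wells and 100% = ARNT alone without TACC3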
NadD block: blocks S. aureus nicotinate mononucleotide adenylyltransferase; purified NadD enzyme, colorimetric absorbance read-out; inhibition, % at 20 µM; 360,000 compounds, 0.78% hits; AID 602399; in the data active means inhibition above about 26%
Neddylation inh: inhibitors of human cullin neddylation. P61081+Q13564. TR-FRET cullin neddylation, biochemical. inhibition, % at 25 µM. 360,000 compounds, 0.58% hits; in the data active means inhibition above about 36%
Target sequence (P61081 whole entry, looked up): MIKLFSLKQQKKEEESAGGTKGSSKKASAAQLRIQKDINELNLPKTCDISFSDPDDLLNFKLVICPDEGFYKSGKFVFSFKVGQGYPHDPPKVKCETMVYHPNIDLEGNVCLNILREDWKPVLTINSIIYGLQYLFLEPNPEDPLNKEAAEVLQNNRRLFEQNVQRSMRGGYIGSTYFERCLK
Target sequence (Q13564 whole entry, looked up): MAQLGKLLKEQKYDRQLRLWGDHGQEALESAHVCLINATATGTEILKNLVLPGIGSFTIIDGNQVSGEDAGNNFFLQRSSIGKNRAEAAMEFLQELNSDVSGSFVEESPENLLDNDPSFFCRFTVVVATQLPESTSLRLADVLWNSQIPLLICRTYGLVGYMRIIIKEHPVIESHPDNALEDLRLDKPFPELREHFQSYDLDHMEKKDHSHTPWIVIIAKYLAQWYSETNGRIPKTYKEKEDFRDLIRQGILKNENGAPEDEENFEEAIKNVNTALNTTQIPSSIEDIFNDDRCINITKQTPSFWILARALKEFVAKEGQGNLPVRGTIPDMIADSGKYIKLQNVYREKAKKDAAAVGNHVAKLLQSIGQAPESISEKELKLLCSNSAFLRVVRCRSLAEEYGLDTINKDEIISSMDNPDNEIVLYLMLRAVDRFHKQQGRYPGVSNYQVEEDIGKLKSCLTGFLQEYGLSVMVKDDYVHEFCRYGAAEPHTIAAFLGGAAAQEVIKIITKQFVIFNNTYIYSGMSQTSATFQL
HGIII-sPLA2 inh: Inhibits HGIII-sPLA2 liposome hydrolysis, primary screen. Q9NZ20. QFRET BODIPY PC-A2 liposome hydrolysis, fluorescence. inhibition, % at 12.2 µM. 370,000 compounds, 0.56% hits. AID 743126;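 active means inhibition above mean plus 3 SD of compounds lying within the high and low control bounds, cut at about 19% in these data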;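 further: 0% = median of test compound wells and 100% = no enzyme DMSO wells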
DAGLB inh conf: DAGLB (human) inhibition, confirmation screen | AID 504445 | inhibition, % at 5.17 µM | 190 compounds, 73% hits | HEK293T DAGLB membrane lysate, EnzChek fluorogenic substrate | shares compounds with DAGLB inh;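 active means mean inhibition over triplicate wells above a set limit taken from the primary lipase screen, cut at about 34% in these data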;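 further: 0% = DAGLB with DMSO and 100% = wells lacking DAGLB enzyme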
NadD inh conf: NadD (S. aureus) inhibition, single concentration confirmation; purified S. aureus NadD, colorimetric enzyme assay; inhibition, % at 20 µM; 2,000 compounds, 13% hits; shares compounds with NadD block; in the data active means inhibition mostly above about 42%, no sharp cut-off; inactive means mostly below about 42%
hGIII sPLA2 conf: human GIII-sPLA2 inhibition, confirmation. shares compounds with HGIII-sPLA2 inh. recombinant hGIII-sPLA2, BODIPY PC-A2 QFRET fluorescence. inhibition, % at 12.2 µM. 2,000 compounds, 34% hits;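 active means mean inhibition across triplicates above the hit cutoff set in the earlier primary screen, cut at about 19% in these data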;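 further: 0% = enzyme with DMSO and 100% = DMSO wells lacking enzyme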
535nm interf: optically interferes with 535nm fluorescence in sPLA2 counter-screen; shares compounds with HGIII-sPLA2 inh; BODIPY FL product fluorescence interference, QFRET; inhibition, % at 12.2 µM; 2,000 compounds, 8.5% hits;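 active means average inhibition above the solvent-only control mean plus 3 SD, cut at about 6% in these data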;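 further: 0% = DMSO with substrate plus product and 100% = DMSO with substrate alone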
An asterisk follows results filed as active. An excerpt weighted towards active compounds, which were near 2% of everything screened.

For CCSC1=NC(=O)/C(=C2/C=Cc3ccccc3N2CC)S1 the results were DAGLB inh 37*, ARNT-TACC3 inh 24, NadD block 3, Neddylation inh -26, HGIII-sPLA2 inh 21*, DAGLB inh conf 41*, hGIII sPLA2 conf 46* and 535nm interf 9.6*.
`CN1[C@H](C(=O)NC2Cc3ccccc3C2)[C@@H](CO)[C@@H]2Cn3c(ccc(C4=CCCC4)c3=O)[C@@H]21` gave ARNT-TACC3 inh -1.
O=C(NC(=S)Nc1ccc(N2CCCC2)cc1)c1ccccc1[N+](=O)[O-] was read as DAGLB inh 4, ARNT-TACC3 inh -2, NadD block 33*, Neddylation inh -23, HGIII-sPLA2 inh 23*, NadD inh conf 6, hGIII sPLA2 conf 18 and 535nm interf -1.
COc1ccc(S(=O)(=O)N(C)C[C@@H]2Oc3ccc(NC(=O)CCCN(C)C)cc3C(=O)N([C@@H](C)CO)C[C@H]2C)cc1 was read as ARNT-TACC3 inh 20.
CC1=C/C(=C\c2ccc(Br)o2)C(=O)O1 was read as DAGLB inh -1, ARNT-TACC3 inh -2, NadD block -4, Neddylation inh -1 and HGIII-sPLA2 inh -1.
COc1cc([C@H]2c3[nH]c4ccccc4c3C[C@H]3C(=O)N4[C@@H](c5cc(OC)c(OC)c(OC)c5)c5[nH]c6ccccc6c5C[C@H]4C(=O)N23)cc(OC)c1OC was read as DAGLB inh 35*, ARNT-TACC3 inh -5, NadD block 3, Neddylation inh -25 and DAGLB inh conf 43*.
`CCCN(C)C[C@H]1OCCCC[C@@H](C)Oc2ccc(NS(=O)(=O)c3ccccc3)cc2C(=O)N([C@@H](C)CO)C[C@H]1C` gave ARNT-TACC3 inh -2.
Cc1c(NC(=O)/C(C#N)=C/c2ccc(-c3ccc(Cl)c(Cl)c3)o2)c(=O)n(-c2ccccc2)n1C was read as DAGLB inh 8, ARNT-TACC3 inh -3, NadD block 33*, Neddylation inh -14, HGIII-sPLA2 inh 17 and NadD inh conf 8.
`Cc1cc(/C=C\c2ccc3cc(N(C)C)ccc3[n+]2C)c(C)n1-c1ccccc1` gave DAGLB inh 39*, ARNT-TACC3 inh 3, NadD block 74*, Neddylation inh -35 and DAGLB inh conf 35*.
`CC(=O)Nc1ccc(S(=O)(=O)N2CCN(C(=O)C(=O)c3cccc(C(F)(F)F)c3)CC2)cc1` gave HGIII-sPLA2 inh 6.
`Nc1ccc2c(c1)C(=O)c1cc(Cl)c(Cl)cc1-2` gave DAGLB inh 34*, ARNT-TACC3 inh 4, NadD block -1, Neddylation inh 3, HGIII-sPLA2 inh 31*, DAGLB inh conf 39*, hGIII sPLA2 conf 35* and 535nm interf 14*.
Screening CCCOc1ccc(N2C(=O)CC(SC(=N)N3N=C(c4ccccc4)CC3c3ccccc3)C2=O)cc1 (configuration not stated) returned DAGLB inh -9, ARNT-TACC3 inh -3, NadD block 43*, Neddylation inh -62, HGIII-sPLA2 inh -2 and NadD inh conf 3.
For Cc1cccc2sc(NNC(=O)c3ccc(S(=O)(=O)N4CCc5ccccc5C4)cc3)nc12 the results were DAGLB inh 7, ARNT-TACC3 inh 9, NadD block 38*, Neddylation inh 17, HGIII-sPLA2 inh 41*, NadD inh conf 51*, hGIII sPLA2 conf 43* and 535nm interf 7.8*.
`COc1ccccc1CNC(=O)C[C@@H]1C[C@H]2c3cc(NS(=O)(=O)c4ccc(F)cc4)ccc3O[C@H]2[C@@H](CO)O1` gave ARNT-TACC3 inh 0.
For Cc1cccc(N2CCN(C3=NC(=O)/C(=C\c4cn[nH]c4-c4ccccc4)S3)CC2)c1 the results were DAGLB inh 2, ARNT-TACC3 inh -4, NadD block 25, Neddylation inh 20 and HGIII-sPLA2 inh 6.
Screening O=S(=O)(N[C@@H]1CC[C@@H](CCn2cc(C3(O)CCCC3)nn2)O[C@H]1CO)c1ccc(Cl)cc1 returned ARNT-TACC3 inh -6.
For N#CC1=C(S)N=C(N)C(c2nc(-c3ccccc3)cs2)C12CCCC2 (configuration not stated) the results were DAGLB inh 5, ARNT-TACC3 inh 14, NadD block 52*, Neddylation inh -12, HGIII-sPLA2 inh -4 and NadD inh conf 73*.
`C=CC(=O)Nc1cccc(Oc2ccnc(Nc3ccc(N4CCN(C)CC4)cc3)n2)c1` gave DAGLB inh 3, ARNT-TACC3 inh 15, NadD block 15, Neddylation inh -24 and HGIII-sPLA2 inh 1.
CO[C@H]1CN(C)C(=O)c2ccc(NC(=O)C3CC3)cc2OC[C@H](C)N(C)C[C@H]1C was read as ARNT-TACC3 inh 1.
O=C(NC1Cc2ccccc2C1)[C@H]1[C@H](CO)[C@H]2Cn3c(ccc(-c4ccccc4)c3=O)[C@@H]1N2 was read as ARNT-TACC3 inh 22.
CCOc1ccccc1N1CCN(C2=C(NS(=O)(=O)c3cccs3)C(=O)c3ccccc3C2=O)CC1 was read as DAGLB inh 44*, ARNT-TACC3 inh 21, NadD block 22, Neddylation inh -21, HGIII-sPLA2 inh 13 and DAGLB inh conf 39*.
Cc1ccc(-n2[nH]c(C)c(/C=N/Nc3ccc([N+](=O)[O-])cc3[N+](=O)[O-])c2=O)cc1C was read as DAGLB inh 39*, ARNT-TACC3 inh 4, NadD block 37*, Neddylation inh -64, HGIII-sPLA2 inh 1, DAGLB inh conf 48* and NadD inh conf 12.
COc1cccc(-n2c(SCc3cc(=O)oc4cc(O)c(O)cc34)nc3ccccc3c2=O)c1 was read as DAGLB inh 40*, ARNT-TACC3 inh -7, NadD block 65*, HGIII-sPLA2 inh 20*, DAGLB inh conf 20, hGIII sPLA2 conf 10 and 535nm interf -5.
Screening CCOC(=O)/C(C#N)=C/C=C1\C=Cc2ccccc2N1CC returned DAGLB inh 37*, ARNT-TACC3 inh 0, NadD block -8, Neddylation inh -198, HGIII-sPLA2 inh 16 and DAGLB inh conf 46*.
Screening N#C/C(=C\c1ccc(O)c([N+](=O)[O-])c1)c1nc2ccccc2s1 returned DAGLB inh 38*, ARNT-TACC3 inh 3, NadD block 8, Neddylation inh -103, HGIII-sPLA2 inh -25 and DAGLB inh conf 39*.

Compound activity as filed in PubChem BioAssay.
